Data as given in PubChem BioAssay AID1626 (SRMLSC, 2009).
The campaign covered roughly 220,000 compounds. About 2,000 (0.91%) were called active. Roughly 2% stayed inconclusive and do not appear here. The list is a sample of the results. Measured potencies and affinities stand elsewhere. Values without a mark were called inactive. No stated cut-off is given here; in the data, inconclusive means inhibition above about 80% without an active follow-up result; inactive means below that; test concentration not stated here.

Experiment: M. tuberculosis H37Rv growth inhibitors, H37Rv strain (AID 1626);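 further: bacteria incubated seven days before Alamar blue readout; 0% = bacteria only wells and 100% = bacteria with antibiotic wells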
Conditions: active compounds read high, concentration not given here

| Structure (SMILES) | inhibition [%] |
| --- | --- |
| CC(=O)Nc1ccc(S(=O)(=O)N2CCN(CCN3CCOCC3)CC2)cc1Cl | -2.42 |
| O=C(CCc1ccccc1)Nc1nc2c(F)cc(F)cc2s1 | 12.2 |
| Cc1onc(-c2ccccc2)c1C(=O)Nc1nc(-c2cc(F)ccc2F)cs1 | -3.02 |
| O=C(Nc1nc(-c2cc(F)ccc2F)cs1)C1=NN(c2ccccc2)C(=O)CC1 | 8.23 |
| O=C(Nc1nc2ccc(F)cc2s1)c1cccs1 | -2.98 |
| O=C(NNc1nc2c(F)cc(F)cc2s1)c1ccccc1 | 6.46 |
| O=C(Nc1nc2ccccc2s1)c1ccc(F)cc1 | 2.23 |
| S=C(NCC1CCCO1)Nc1ccccc1Cl (stereo not drawn) | -6.63 |
| CC(C)(C)C(O)(CC#CCN1CCCC1)c1ccccc1 (stereo not drawn) | -4.05 |
| O=C(NCC1OCCc2ccccc21)C1COc2ccccc2O1 (stereo not drawn) | 9.06 |
| Cc1cccc(NC(=O)C2(c3cccs3)CCOCC2)n1 | -3.03 |
| CCn1c(=O)cc(N2CCN(C(=O)c3ccco3)CC2)[nH]c1=O | 11.9 |
| O=C(COC(=O)C1CC1)Nc1ccc2[nH]c(=O)[nH]c2c1 | 1.3 |
| COC(=O)CSc1cc(C)nc2ccc(OC)cc12 | 10.7 |
| CCOC(=O)CSc1cc(C)nc2ccc(OC)cc12 | -0.58 |
| CCCCOC(=O)C1=C(C)Nc2ncnn2C1c1cccc(OC)c1 (stereo not drawn) | -2.89 |
| Cc1[nH]c2ccccc2c1/C=N/NC(=O)CNC(=O)c1ccccc1 | -7.99 |
| Cc1cc(C)n(CC(C)NCc2cn[nH]c2-c2ccc(C)c(C)c2)n1 (stereo not drawn) | 1.18 |
| CC1=C(/C=C/C(C)=C/C=C/C(C)=C\C(=O)O)C(C)(C)CCC1 | -10.9 |
| CC1=C(/C=C/C(C)=C/C=C/C(C)=C/C(=O)O)C(C)(C)CCC1 | -5.32 |
| CN(C)c1ccc(N=Nc2ccccc2C(=O)OCC(=O)N(C)C2CCCCC2)cc1 | 27.3 |
| CN(C)c1ccc(N=Nc2ccccc2C(=O)OCC(=O)NC2CCCC2)cc1 | 46 |
| Nc1cc(C(=O)c2cccs2)ccc1Cl | -7.59 |
| Cc1ncc([N+](=O)[O-])n1CC(=O)NC(C)(C)C | -1.73 |
| CC(=O)N/C(=C\c1ccc(F)cc1)C(=O)N(C)C | -5.54 |

| Structure (SMILES) | inhibition [%] |
| --- | --- |
| COc1ccc(N2CCN(C(CNC(=O)c3cccc(Cl)c3)c3cccnc3)CC2)cc1 (stereo not drawn) | -9.59 |
| COc1ccc(CCNCC(O)COc2cccc(Br)c2)cc1 (stereo not drawn) | -1.52 |
| OC(CNCCc1ccccc1)COc1ccc(OCC(O)CNCCc2ccccc2)cc1 (stereo not drawn) | -6.51 |
| CCN(CC)S(=O)(=O)c1ccc(N2CCOCC2)c(NC(=O)c2cccc3ccccc23)c1 | 11.2 |
| CC1CN(C(=O)c2cccc(S(=O)(=O)N3CCOCC3)c2)CC(C)O1 (stereo not drawn) | -11.8 |
| Cc1ccccc1-n1ncc(C(C)NC(=O)c2ccccc2)c1C (stereo not drawn) | -0.68 |
| O=C(NCc1ccccc1)NC(=O)c1ccccc1 | -2.58 |
| COCCN=C1Sc2nc3ccc(C)cc3cc2CN1Cc1ccco1 | -8.23 |
| COCCN=C1Sc2nc3cc(C)c(C)cc3cc2CN1Cc1cccs1 | 10 |
| Cc1c(-n2cc(C(=O)O)c(=O)c3cc(F)c(N4CCCC4)c(F)c32)c(=O)n(-c2ccccc2)n1C | 3.58 |
| O=C(O)c1cn(-c2ccc(F)c(F)c2)c2c(F)c(F)c(F)c(F)c2c1=O | 6.77 |
| COC(=O)c1c(N2C(=O)[C@H]3[C@@H](C2=O)[C@]2(C(=O)Nc4c2ccc(C)c4C)N2CCC[C@@H]32)sc(C)c1C | 4.68 |
| CN(C)c1ccc(/C=N/N=C(N)N)cc1[N+](=O)[O-] | -2.01 |
| O=c1c2cc(NC(=S)N3CCCC3)ccc2nc2n1CCCCC2 | 5.39 |
| O=C(O)C12C[C@H]3C[C@@H](C1)CC(n1ncc(N4CCN(c5ccccc5)CC4)c(Cl)c1=O)(C3)C2 | -7.44 |
| Cc1ccc(N=CC2=C(O)CC(c3ccco3)CC2=O)cc1 (stereo not drawn) | -4.64 |
| CCc1ccc(N=CC2=C(O)CC(c3ccco3)CC2=O)cc1 (stereo not drawn) | 81 |
| COC(=O)c1[nH]c2cccc(OC)c2c1NC(=O)CCN1CCC(C(N)=O)CC1 | -3.72 |
| CNC(=O)c1csc(-c2ccc(C)cc2)n1 | -5.14 |
| O=C(O)c1ccc(-c2nc(-c3ccc(Cl)c(Cl)c3)cs2)cc1 | 8.4 |
| O=C(O)c1ccc(-c2nc(-c3ccccc3)cs2)cc1 | -1.73 |
| CNC(=O)c1csc(-c2ccncc2)n1 | -3.82 |
| CC(C)OCCCNS(=O)(=O)c1ccc2c(c1)OCCO2 | 2.36 |
| CN(C(=O)CO/N=C/c1ccc(OC(F)F)cc1)C1CCS(=O)(=O)C1 (stereo not drawn) | 8.36 |
| CCOc1ccc(-c2cc(CCCC(=O)NCCCOC)no2)cc1 | 4.11 |

| Structure (SMILES) | inhibition [%] |
| --- | --- |
| CCOc1ccc(-c2cc(CCCC(=O)NCCC(C)C)no2)cc1 | -2.14 |
| CCOc1ccc(-c2cc(CCCC(=O)Nc3cc(OC)ccc3OC)no2)cc1 | 9.58 |
| CCOc1ccc(-c2cc(CCCC(=O)NCCc3ccccc3)no2)cc1 | 4.69 |
| CN(C)c1nc(-c2ccccn2)nnc1-c1ccccc1 | 68 |
| C=CCNc1nc(-c2ccccn2)nnc1-c1ccccc1 | 37 |
| Cc1ccn(C(=O)c2cc3c(C)nn(-c4ccccc4)c3s2)n1 | 10.1 |
| CC(C)(O)C(=O)NNC(=S)Nc1ccc(F)c(Cl)c1 | 14.7 |
| Cc1ccc(N2C(=O)C(CN(C)C)C2c2ccccc2)cc1 (stereo not drawn) | -4.35 |
| COC(=O)C1=C(SC)N(c2ccc(OC)cc2)C(c2ccccc2)CC1=O (stereo not drawn) | -3.65 |
| O=C(O)C1CC(=O)N(c2ccc3c(c2)OCCO3)C1 (stereo not drawn) | 5.06 |
| O=C1c2ccccc2NC(c2ccc3c(c2)OCCO3)N1c1ccc2c(c1)OCCO2 (stereo not drawn) | -7.93 |
| Cc1ccc(N2C(=O)C(CN3CCCC3)C2c2ccccc2)cc1 (stereo not drawn) | 27.1 |
| COc1ccc(N2C(=O)C3CCCN3C2c2ccccc2F)cc1 (stereo not drawn) | -5.95 |
| O=C(NN1CCOCC1)c1cc(-c2ccc(Br)cc2)nc2ccccc12 | 7.15 |
| CC(=O)NCCC(=O)Nc1ccc(F)cc1C | -1.47 |
| Cc1nn(-c2cccc([N+](=O)[O-])c2)c(N)c1-c1ccccc1 | 7.18 |
| COCCNc1nc(-c2ccc(OC)cc2)c(-c2ccc(OC)cc2)s1 | 15.7 |
| Cc1csc(Cn2c(CN(C)C)nc3ccccc3c2=O)n1 | 5.39 |
| COc1cc([N+](=O)[O-])cc(CN2CCCCC2)c1O | 2.21 |
| O=C(CN1CCc2ccccc2C1)NC1CCCC1 | -13.6 |
| CCC(=O)N(Cc1c(C)nn(-c2ccccc2)c1Cl)c1ccc(Cl)cc1 | 8.67 |
| CC(=O)N(Cc1c(C)nn(-c2ccccc2)c1Cl)c1ccc(Cl)cc1 | -13.6 |
| CCn1cc(C(=O)OCC(=O)c2ccc(Cl)cc2)c(=O)c2ccc(C)nc21 | -8.38 |
| O=C1CC(c2ccc(F)cc2)Sc2nc(C34CC5CC(CC(C5)C3)C4)nn21 (stereo not drawn) | 5.92 |
| Cc1ccc(SCn2nnc3ccccc3c2=O)c(C)c1 | -6.38 |

| Structure (SMILES) | inhibition [%] |
| --- | --- |
| COc1ccc2nc(/C=N/NC(=O)[C@@H]3CCCN3C(=O)OC(C)(C)C)ccc2c1 | -1.11 |
| Clc1ccc(-c2nnc(NC3=NCCCCC3)o2)cc1 | -12.1 |
| O=C(NCc1nnc2n1CCCCC2)c1ccc(Cl)cc1Cl | -8.85 |
| O=C(COc1ccc(Cl)cc1)Nc1nnc(-c2ccco2)o1 | 0.85 |
| CC(=O)Nc1ccc2c(c1)CCCC2 | 0.76 |
| CC(=O)Nc1cccc(-c2nnc(-c3ccccc3)o2)c1 | -12.3 |
| O=C(COc1ccccc1)Nc1nnc(-c2ccccc2)o1 | 12.6 |
| CCN(CC)S(=O)(=O)c1ccc(N=N/C(C(C)=O)=C(/C)O)cc1 | -10.5 |
| Cc1c(C#N)c(N=CN(C)C)c(C(=O)c2ccc(Br)cc2)n1-c1ccc(Cl)cc1 | 1.78 |
| CCn1c(C)nc2cc(S(=O)(=O)N3CCCCC3)ccc21 | -10.8 |
| C=C1C(=O)O[C@@H]2C[C@@H](C)[C@H]3C=CC(=O)[C@]3(O)C[C@@H]12 | -7.5 |
| CC(=O)O[C@@H]1[C@H]2[C@@H](C[C@@H](C)[C@@H]3CCC(=O)[C@@]13C)OC(=O)[C@@H]2C | -3.15 |
| CC(=O)O[C@@H]1[C@H]2[C@@H](C[C@@H](C)[C@@H]3C=CC(=O)[C@@]13C)OC(=O)[C@@H]2C | -0.99 |
| C[C@@H]1C[C@@H]2OC(=O)[C@]3(C)[C@H]2[C@@H](OC3(C)O)[C@]2(C)C(=O)C=C[C@H]12 (stereo partly drawn) | -4.34 |
| C=C1C(=O)O[C@H]2[C@H]1[C@H](OC(=O)CC(=O)O[C@@H]1C[C@@H](C)[C@@H]3C=CC(=O)[C@@]3(C)[C@H]3OC(=O)C(=C)[C@H]13)C[C@@H](C)[C@H]1C=CC(=O)[C@]12C | -7.78 |
| COc1ccc(NC(=O)CCc2nc3ccccc3[nH]2)cc1 | -2.77 |
| CC(C)c1nc2c([nH]1)c(=O)n(C)c(=O)n2C | -8.57 |
| Cc1cc(C(=O)Nc2c(F)cc(F)cc2Br)no1 | 16.4 |
| CC(C)c1cc(C(=O)Nc2cc(Br)ccc2O)no1 | 43.5 |
| CCCc1cc(C(=O)Nc2ccc(C(C)=O)cc2)no1 | 79.7 |
| CC(C)Cc1cc(C(=O)Nc2ccc(Br)cc2)no1 | 68.8 |
| O=C(Nc1c(F)cc(F)cc1Br)c1cc(-c2ccc(O)cc2)on1 | 73.7 |
| CCCc1cc(C(=O)Nc2cc(Br)ccc2O)no1 | 78.3 |
